# How the values were obtained:
# Experiment in all cases: phage ELISA signal ratio (GST-PRM binding over GST background); higher = stronger binding of peptide-phage to the PRM
# [1] = molecular target: T1, VCL 1-259 Vinculin (domain begin residue: 1, domain end residue: 259), P18206
# T1 chain: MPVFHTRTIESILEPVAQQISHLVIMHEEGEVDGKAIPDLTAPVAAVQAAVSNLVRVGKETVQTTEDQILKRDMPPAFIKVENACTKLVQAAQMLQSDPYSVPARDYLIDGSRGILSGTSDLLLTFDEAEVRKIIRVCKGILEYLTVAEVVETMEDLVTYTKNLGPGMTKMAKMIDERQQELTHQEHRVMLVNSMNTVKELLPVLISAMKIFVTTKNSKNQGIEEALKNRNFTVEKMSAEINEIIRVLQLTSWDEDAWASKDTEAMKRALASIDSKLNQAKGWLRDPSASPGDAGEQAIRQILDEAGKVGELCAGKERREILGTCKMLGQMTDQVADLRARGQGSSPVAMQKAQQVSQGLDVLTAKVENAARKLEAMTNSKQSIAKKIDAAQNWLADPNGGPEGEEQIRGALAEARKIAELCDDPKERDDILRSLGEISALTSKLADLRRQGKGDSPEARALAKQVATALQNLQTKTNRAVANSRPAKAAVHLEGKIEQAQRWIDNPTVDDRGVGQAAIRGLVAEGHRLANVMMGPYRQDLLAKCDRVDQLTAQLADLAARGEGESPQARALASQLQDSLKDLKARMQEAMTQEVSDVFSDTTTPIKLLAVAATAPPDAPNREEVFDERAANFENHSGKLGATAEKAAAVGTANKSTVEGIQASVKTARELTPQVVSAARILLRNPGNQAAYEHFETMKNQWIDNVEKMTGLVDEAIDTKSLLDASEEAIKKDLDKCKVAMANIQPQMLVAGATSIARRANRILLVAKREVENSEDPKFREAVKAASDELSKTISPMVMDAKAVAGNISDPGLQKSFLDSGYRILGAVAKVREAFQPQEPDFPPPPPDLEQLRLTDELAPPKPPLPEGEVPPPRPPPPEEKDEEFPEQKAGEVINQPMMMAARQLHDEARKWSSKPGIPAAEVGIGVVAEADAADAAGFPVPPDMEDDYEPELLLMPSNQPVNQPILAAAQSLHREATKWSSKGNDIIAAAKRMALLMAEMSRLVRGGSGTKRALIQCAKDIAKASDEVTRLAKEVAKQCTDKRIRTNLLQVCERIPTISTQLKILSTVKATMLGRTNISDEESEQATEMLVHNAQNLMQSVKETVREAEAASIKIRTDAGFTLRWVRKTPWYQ
# Method in brief: (§1)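 Each value is the phage ELISA signal on the glutathione S-transferase (GST)-domain fusion divided by the signal on GST alone. Human peptide recognition domains were expressed in 96-well plates, fused to the C-terminus of GST, and selected against an M13 phage library carrying randomized, cysteine-free, glycine-flanked hexadecapeptides on the gene-8 major coat protein. After five selection rounds, approximately 48 individual clones from rounds 4 and 5 were tested by phage ELISA, and positive clones were sequenced.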
# [2] = molecular target: VASP 1-114 WH1 (domain begin residue: 1, domain end residue: 114), P50552
# Method in brief: as §1
# [3] = molecular target: UBR5 2391-2453 PABP (domain begin residue: 2391, domain end residue: 2453), O95071
# Method in brief: as §1
# [4] = molecular target: T2, UEVLD 1-145 UEV (domain begin residue: 1, domain end residue: 145), Q8IX04
# T2 chain: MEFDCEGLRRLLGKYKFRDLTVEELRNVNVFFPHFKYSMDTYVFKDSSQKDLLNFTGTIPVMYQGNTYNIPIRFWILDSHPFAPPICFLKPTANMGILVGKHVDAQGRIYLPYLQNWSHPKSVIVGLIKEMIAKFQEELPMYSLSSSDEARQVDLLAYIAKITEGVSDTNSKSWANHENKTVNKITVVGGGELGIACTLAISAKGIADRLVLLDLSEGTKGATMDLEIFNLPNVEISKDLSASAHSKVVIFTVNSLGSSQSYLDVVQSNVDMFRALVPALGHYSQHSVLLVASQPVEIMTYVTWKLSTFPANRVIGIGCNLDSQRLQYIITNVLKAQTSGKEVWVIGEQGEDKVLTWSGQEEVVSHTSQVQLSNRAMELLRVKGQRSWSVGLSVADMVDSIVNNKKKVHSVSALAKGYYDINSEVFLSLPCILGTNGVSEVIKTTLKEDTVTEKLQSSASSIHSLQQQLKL
# Method in brief: as §1
# [5] = molecular target: WDR5 20-334 WD40 (domain begin residue: 20, domain end residue: 334), P61964
# Method in brief: as §1
# [6] = molecular target: T3, UQCRB 8-111 UCR_14kD (domain begin residue: 8, domain end residue: 111), P14927
# T3 chain: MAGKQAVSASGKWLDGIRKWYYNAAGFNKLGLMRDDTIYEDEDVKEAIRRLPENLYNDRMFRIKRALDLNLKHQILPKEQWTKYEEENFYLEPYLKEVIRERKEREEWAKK
# Method in brief: as §1
# VASP 1-114 WH1 (domain begin residue: 1, domain end residue: 114), P50552, sequence (P50552 whole entry): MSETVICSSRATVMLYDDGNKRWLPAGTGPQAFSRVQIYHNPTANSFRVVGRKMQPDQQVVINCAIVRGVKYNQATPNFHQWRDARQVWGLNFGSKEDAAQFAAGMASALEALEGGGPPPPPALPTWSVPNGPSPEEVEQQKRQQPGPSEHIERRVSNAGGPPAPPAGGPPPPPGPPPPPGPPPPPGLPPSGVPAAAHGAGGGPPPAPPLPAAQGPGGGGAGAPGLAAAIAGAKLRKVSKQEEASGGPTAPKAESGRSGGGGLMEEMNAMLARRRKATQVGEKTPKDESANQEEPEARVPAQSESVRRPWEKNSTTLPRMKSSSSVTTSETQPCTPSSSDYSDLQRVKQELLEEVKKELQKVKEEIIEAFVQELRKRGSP
# UBR5 2391-2453 PABP (domain begin residue: 2391, domain end residue: 2453), O95071, sequence (O95071 whole entry): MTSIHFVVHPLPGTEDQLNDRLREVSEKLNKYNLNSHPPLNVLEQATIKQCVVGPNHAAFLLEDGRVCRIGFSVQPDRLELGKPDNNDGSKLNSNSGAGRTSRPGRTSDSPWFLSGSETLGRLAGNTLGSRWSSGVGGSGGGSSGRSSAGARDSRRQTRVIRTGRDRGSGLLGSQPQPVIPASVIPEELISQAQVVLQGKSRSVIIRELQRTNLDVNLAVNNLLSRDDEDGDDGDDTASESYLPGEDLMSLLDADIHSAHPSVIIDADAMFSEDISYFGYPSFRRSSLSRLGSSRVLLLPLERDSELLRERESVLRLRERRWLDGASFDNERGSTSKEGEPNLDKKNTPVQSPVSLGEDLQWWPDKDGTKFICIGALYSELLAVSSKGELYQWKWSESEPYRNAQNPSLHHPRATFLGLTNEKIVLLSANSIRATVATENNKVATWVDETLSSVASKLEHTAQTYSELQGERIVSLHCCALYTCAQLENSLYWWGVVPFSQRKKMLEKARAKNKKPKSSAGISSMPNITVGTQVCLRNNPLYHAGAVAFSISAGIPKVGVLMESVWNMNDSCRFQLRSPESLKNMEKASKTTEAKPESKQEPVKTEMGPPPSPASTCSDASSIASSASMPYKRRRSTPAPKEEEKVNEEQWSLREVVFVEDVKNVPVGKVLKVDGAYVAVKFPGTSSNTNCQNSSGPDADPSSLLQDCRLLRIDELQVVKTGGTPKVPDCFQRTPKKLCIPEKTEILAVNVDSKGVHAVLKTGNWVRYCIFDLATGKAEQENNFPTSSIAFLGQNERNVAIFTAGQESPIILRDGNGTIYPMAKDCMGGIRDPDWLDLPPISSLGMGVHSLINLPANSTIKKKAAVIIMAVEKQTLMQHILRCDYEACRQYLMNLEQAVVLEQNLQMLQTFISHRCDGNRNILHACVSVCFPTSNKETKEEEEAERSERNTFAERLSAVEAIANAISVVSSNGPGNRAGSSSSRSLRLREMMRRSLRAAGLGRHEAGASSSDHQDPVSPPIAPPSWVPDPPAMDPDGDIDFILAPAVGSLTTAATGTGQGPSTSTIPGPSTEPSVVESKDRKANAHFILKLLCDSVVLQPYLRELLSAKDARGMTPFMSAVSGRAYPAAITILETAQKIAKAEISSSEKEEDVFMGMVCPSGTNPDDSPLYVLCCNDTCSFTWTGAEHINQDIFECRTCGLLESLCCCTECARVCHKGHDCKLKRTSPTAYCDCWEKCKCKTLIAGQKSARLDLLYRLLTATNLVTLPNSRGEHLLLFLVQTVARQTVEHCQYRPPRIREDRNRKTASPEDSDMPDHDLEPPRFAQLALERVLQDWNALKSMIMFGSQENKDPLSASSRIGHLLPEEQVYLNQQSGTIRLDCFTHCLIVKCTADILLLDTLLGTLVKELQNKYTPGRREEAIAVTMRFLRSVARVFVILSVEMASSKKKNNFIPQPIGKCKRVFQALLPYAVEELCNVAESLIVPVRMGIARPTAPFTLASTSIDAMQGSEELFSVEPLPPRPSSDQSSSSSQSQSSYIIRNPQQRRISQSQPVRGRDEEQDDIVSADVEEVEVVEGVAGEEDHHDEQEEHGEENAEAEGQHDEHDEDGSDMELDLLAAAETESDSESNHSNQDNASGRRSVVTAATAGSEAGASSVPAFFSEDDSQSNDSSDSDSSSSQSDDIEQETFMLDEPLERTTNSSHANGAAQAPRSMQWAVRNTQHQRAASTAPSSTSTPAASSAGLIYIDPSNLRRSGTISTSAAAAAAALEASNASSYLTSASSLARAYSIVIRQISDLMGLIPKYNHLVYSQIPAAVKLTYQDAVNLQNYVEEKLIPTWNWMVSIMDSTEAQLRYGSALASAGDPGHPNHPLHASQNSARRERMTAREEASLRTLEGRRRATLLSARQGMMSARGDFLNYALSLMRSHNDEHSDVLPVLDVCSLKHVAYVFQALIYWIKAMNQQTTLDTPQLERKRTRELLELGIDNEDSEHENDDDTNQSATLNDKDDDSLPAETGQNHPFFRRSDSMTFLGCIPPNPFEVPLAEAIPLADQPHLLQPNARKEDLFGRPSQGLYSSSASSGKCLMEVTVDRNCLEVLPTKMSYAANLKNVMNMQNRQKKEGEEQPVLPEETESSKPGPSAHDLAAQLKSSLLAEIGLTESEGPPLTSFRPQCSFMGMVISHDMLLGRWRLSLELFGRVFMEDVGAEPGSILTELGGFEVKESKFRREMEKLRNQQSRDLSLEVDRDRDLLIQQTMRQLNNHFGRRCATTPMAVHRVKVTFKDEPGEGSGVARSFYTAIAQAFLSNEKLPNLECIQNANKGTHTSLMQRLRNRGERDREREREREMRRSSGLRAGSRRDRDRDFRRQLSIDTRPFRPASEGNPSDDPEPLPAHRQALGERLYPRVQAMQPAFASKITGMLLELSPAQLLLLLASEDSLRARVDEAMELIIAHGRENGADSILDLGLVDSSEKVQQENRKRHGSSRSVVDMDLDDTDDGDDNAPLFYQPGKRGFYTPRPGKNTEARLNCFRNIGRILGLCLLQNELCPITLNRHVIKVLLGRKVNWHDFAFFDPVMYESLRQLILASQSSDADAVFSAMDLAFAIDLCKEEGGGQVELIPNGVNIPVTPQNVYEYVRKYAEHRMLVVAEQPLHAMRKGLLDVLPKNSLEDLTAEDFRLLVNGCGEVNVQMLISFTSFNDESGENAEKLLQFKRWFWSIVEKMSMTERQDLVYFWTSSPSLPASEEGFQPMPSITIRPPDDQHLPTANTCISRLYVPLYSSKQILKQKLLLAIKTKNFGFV
binder,measurement,setting,value
MPPWTEDAESWHMWLI,phage ELISA signal ratio,[1],14.8
DNFENWIENWLLEYNG,phage ELISA signal ratio,[1],9.78
LDSFWDAENVIRSIMI,phage ELISA signal ratio,[1],12.9
WGSEDTQYWLEYVNSV,phage ELISA signal ratio,[1],24.6
WPPAPPTEQHRQMWAK,phage ELISA signal ratio,[2],7.1
DDIWPVSAVHAQPFMV,phage ELISA signal ratio,[3],21.2
FDWRETLWESSQWMIA,phage ELISA signal ratio,[4],22.7
NTVEWQDMEGHLLGIV,phage ELISA signal ratio,[1],15.3
VLDINAQPFHQSGFNH,phage ELISA signal ratio,[3],25.7
HEIWETDWQWIIDQAY,phage ELISA signal ratio,[1],20.4
MDVAAQPWIPIVPPEG,phage ELISA signal ratio,[3],28.6
NARTDAWWSQQSLQQH,phage ELISA signal ratio,[5],9.86
MSQDWPWPDLSWFDEP,phage ELISA signal ratio,[4],7.15
FMDMWHWQQLEDYMFL,phage ELISA signal ratio,[6],4.85
VLPDWMAQHAWEWTGH,phage ELISA signal ratio,[6],23.9
EFEWIDHFLGNMESGL,phage ELISA signal ratio,[4],8.99
NNQVMNVNATPYYWPT,phage ELISA signal ratio,[3],19.4
WDPQADWQEQVQYWLV,phage ELISA signal ratio,[1],20.4
NWDIWPDWPPTQSVMW,phage ELISA signal ratio,[2],5.89
FPQMWQSPDFWEDWLL,phage ELISA signal ratio,[1],12.6
HPQEWSAEEIMVGILY,phage ELISA signal ratio,[1],14.1
LTGEIWDAEKVIHYVM,phage ELISA signal ratio,[1],11.1
TAHDWIDEWLVQAMLQ,phage ELISA signal ratio,[1],20.3
YWDAGEVMAQIIQSAH,phage ELISA signal ratio,[1],11.9
MMPTTEDGWEMWLAEL,phage ELISA signal ratio,[1],21.4
RTEPYQWMKAAGFPTS,phage ELISA signal ratio,[5],9.24
EALNIFSPMWEPQYVV,phage ELISA signal ratio,[3],19.5
KLDVFAVPFLSSQHEY,phage ELISA signal ratio,[3],22.6
APVVHDFDAYKMLMQL,phage ELISA signal ratio,[1],17.2
WPDDLDWGTWLETLPL,phage ELISA signal ratio,[1],13.3
LWDWTPETEQWFQEIV,phage ELISA signal ratio,[1],13.5
ALSMSAEPFHPMVNYV,phage ELISA signal ratio,[3],30.1
QMNVQAQEWWPAHMTF,phage ELISA signal ratio,[3],18.6
ELSIWADAFQPHWHKV,phage ELISA signal ratio,[3],21.8
VPWSENQEWQWIFEAV,phage ELISA signal ratio,[4],29.3
LDWRMAPEWQWITHHL,phage ELISA signal ratio,[4],3.3
IQDWPELPEVMMHWTL,phage ELISA signal ratio,[2],9.17
WWEQDQDWEEFVNAIE,phage ELISA signal ratio,[1],16.9
DNWYWEAWDAAFLTNG,phage ELISA signal ratio,[1],20.4
DPYWVWPDLPHNVSHP,phage ELISA signal ratio,[2],19.2
LDMFWPEPPMFNREIP,phage ELISA signal ratio,[2],24.9
AWSMLDIANIKPWNPM,phage ELISA signal ratio,[3],18.4
NLETWAWPPWPQEFND,phage ELISA signal ratio,[2],23.3
WRQDLETESLMQWFLW,phage ELISA signal ratio,[4],15.2
VEFWWSDTSARTLPFK,phage ELISA signal ratio,[5],9.42
HQWQGDWDHEHIMMYW,phage ELISA signal ratio,[4],24.1
PAWPPWPAEAVWEATK,phage ELISA signal ratio,[2],12.3
EQDQDLEYRMHMEKWW,phage ELISA signal ratio,[4],19.8
APFTLWESSMEALGEL,phage ELISA signal ratio,[4],23.3
LGQQYQMWEYMASLYN,phage ELISA signal ratio,[4],11.4
STQKDNNWPLPPVMEE,phage ELISA signal ratio,[2],21.6
FDTPLWEQAMWEALGE,phage ELISA signal ratio,[1],13.2
QMIEFWTEEEIMHWVH,phage ELISA signal ratio,[1],13.6
EDHWWIASMWRDQAVQ,phage ELISA signal ratio,[4],18.1
VDDQEWPNMEMLLGIV,phage ELISA signal ratio,[1],17.4
SDDWFFDLTHSIISTD,phage ELISA signal ratio,[1],18.4
ERFTLFQSSMDSILMF,phage ELISA signal ratio,[4],26

# Reference: the supplement of paper PMC7724964
